# Measurements from paper PMC11006913.
# Positions count from the first letter of the chain named.
# How the values were obtained:
# Assay in all cases: PBM; 200 nM protein, PBS
# Conditions in all cases: dsDNA, one strand shown
# CRX [1] = target: CRX (Homo sapiens, UniProt O43186 26-111)
# HOXC9 [2] = target: HOXC9 (Homo sapiens, UniProt P31274 178-260, K195R)
# NKX2-6 = target: T1, NKX2-6 (Homo sapiens, UniProt A6NCS4 118-204, R150C)
# T1 sequence: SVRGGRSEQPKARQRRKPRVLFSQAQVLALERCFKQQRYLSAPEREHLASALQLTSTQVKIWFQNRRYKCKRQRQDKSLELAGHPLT
# CRX [3] = target: CRX (Homo sapiens, UniProt O43186 26-111, E42D)
# Chain of CRX (Homo sapiens, UniProt O43186 26-111, E42D) (O43186 26-111 E42D): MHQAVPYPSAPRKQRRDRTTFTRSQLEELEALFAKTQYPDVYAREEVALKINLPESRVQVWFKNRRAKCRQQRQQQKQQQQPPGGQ
# HOXC9 [4] = target: HOXC9 (Homo sapiens, UniProt P31274 178-260)
# Chain of HOXC9 (Homo sapiens, UniProt P31274 178-260) (P31274 178-260): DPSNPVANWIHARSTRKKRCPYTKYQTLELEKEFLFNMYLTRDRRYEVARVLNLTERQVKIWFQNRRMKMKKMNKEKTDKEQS
# PITX2 = PITX2 (Homo sapiens, UniProt Q99697 72-157)
# HOXC9 [5] = target: HOXC9 (Homo sapiens, UniProt P31274 178-260, R193K)
# Chain of HOXC9 (Homo sapiens, UniProt P31274 178-260, R193K) (P31274 178-260 R193K): as the sequence (P31274 178-260) above, with R16K counted along it
# HOXC9 [6] = target: HOXC9 (Homo sapiens, UniProt P31274 178-260, R222W)
# Chain of HOXC9 (Homo sapiens, UniProt P31274 178-260, R222W) (P31274 178-260 R222W): as the sequence (P31274 178-260) above, with R45W counted along it
# CRX [7] = target: CRX (Homo sapiens, UniProt O43186 26-111, R41L)
# Chain of CRX (Homo sapiens, UniProt O43186 26-111, R41L) (O43186 26-111 R41L): as the sequence (O43186 26-111 E42D) above, with R16L, D17E counted along it
# HOXA4 [8] = target: HOXA4 (Homo sapiens, UniProt Q00056 201-287, W262R)
# Chain of HOXA4 (Homo sapiens, UniProt Q00056 201-287, W262R) (Q00056 201-287 W262R): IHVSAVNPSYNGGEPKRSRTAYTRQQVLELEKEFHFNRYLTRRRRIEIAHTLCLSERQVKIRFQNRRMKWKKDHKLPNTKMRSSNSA
# HOXA4 [9] = target: HOXA4 (Homo sapiens, UniProt Q00056 201-287)
# Chain of HOXA4 (Homo sapiens, UniProt Q00056 201-287) (Q00056 201-287): as the sequence (Q00056 201-287 W262R) above, with R62W counted along it
# VENTX [10] = target: T2, VENTX (Homo sapiens, UniProt O95231 78-163, R121Q)
# T2 sequence: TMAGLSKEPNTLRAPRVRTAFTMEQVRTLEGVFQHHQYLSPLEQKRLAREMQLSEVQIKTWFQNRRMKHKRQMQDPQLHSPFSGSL
# VENTX [11] = target: T3, VENTX (Homo sapiens, UniProt O95231 78-163, Y115F)
# T3 sequence: T2 sequence with Y38F, Q44R
# VENTX [12] = target: T4, VENTX (Homo sapiens, UniProt O95231 78-163)
# T4 sequence: T2 sequence with Q44R
# SIX6 [13] = target: T5, SIX6 (Homo sapiens, UniProt O95475 114-200, L167I)
# T5 sequence: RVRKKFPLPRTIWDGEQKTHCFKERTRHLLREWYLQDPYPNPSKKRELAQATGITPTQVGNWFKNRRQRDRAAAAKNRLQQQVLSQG
# SIX6 [14] = target: T6, SIX6 (Homo sapiens, UniProt O95475 114-200, L143V)
# T6 sequence: T5 sequence with L30V, I54L
# SIX6 [15] = target: T7, SIX6 (Homo sapiens, UniProt O95475 114-200, H141N)
# T7 sequence: T5 sequence with H28N, I54L
# SIX6 [16] = target: T8, SIX6 (Homo sapiens, UniProt O95475 114-200, T165P)
# T8 sequence: T5 sequence with T52P, I54L
# SIX6 [17] = target: T9, SIX6 (Homo sapiens, UniProt O95475 114-200, L143I)
# T9 sequence: T5 sequence with L30I, I54L
# SIX6 [18] = target: T10, SIX6 (Homo sapiens, UniProt O95475 114-200, T165G)
# T10 sequence: T5 sequence with T52G, I54L
# SIX6 [19] = target: T11, SIX6 (Homo sapiens, UniProt O95475 114-200, T139Q)
# T11 sequence: T5 sequence with T26Q, I54L
# SIX6 [20] = target: T12, SIX6 (Homo sapiens, UniProt O95475 114-200)
# T12 sequence: T5 sequence with I54L
# HOXC10 [21] = target: HOXC10 (Homo sapiens, UniProt Q9NYD6 254-340)
# Chain of HOXC10 (Homo sapiens, UniProt Q9NYD6 254-340) (Q9NYD6 254-340): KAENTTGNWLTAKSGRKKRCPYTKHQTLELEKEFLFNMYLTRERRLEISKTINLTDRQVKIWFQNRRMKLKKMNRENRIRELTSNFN
# HOXC10 [22] = target: HOXC10 (Homo sapiens, UniProt Q9NYD6 254-340, K271E)
# Chain of HOXC10 (Homo sapiens, UniProt Q9NYD6 254-340, K271E) (Q9NYD6 254-340 K271E): as the sequence (Q9NYD6 254-340) above, with K18E counted along it
# HOXA2 [23] = target: HOXA2 (Homo sapiens, UniProt O43364 129-215, R185T)
# Chain of HOXA2 (Homo sapiens, UniProt O43364 129-215, R185T) (O43364 129-215 R185T): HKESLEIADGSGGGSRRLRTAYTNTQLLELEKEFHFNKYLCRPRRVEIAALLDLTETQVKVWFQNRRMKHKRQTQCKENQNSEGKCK
# HOXA2 [24] = target: HOXA2 (Homo sapiens, UniProt O43364 129-215, R185K)
# Chain of HOXA2 (Homo sapiens, UniProt O43364 129-215, R185K) (O43364 129-215 R185K): as the sequence (O43364 129-215 R185T) above, with T57K counted along it
# Chain of CRX (Homo sapiens, UniProt O43186 26-111) (O43186 26-111): as the sequence (O43186 26-111 E42D) above, with D17E counted along it
# Chain of HOXC9 (Homo sapiens, UniProt P31274 178-260, K195R) (P31274 178-260 K195R): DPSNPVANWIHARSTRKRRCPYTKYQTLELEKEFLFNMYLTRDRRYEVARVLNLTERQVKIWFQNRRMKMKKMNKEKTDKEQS
sequence,measurement,setting,value
GGGGACCC,binding signal,CRX [1],"8.16 upbm affinity estimate (log intensity, higher = more binding, comparable within an allelic series)"
same,binding signal,HOXC9 [2],"9.36 upbm affinity estimate (log intensity, higher = more binding, comparable within an allelic series)"
same,binding signal,NKX2-6,"9.43 upbm affinity estimate (log intensity, higher = more binding, comparable within an allelic series)"
same,binding signal,CRX [3],"8.31 upbm affinity estimate (log intensity, higher = more binding, comparable within an allelic series)"
same,binding signal,HOXC9 [4],"9.5 upbm affinity estimate (log intensity, higher = more binding, comparable within an allelic series)"
same,binding signal,PITX2,"7.78 upbm affinity estimate (log intensity, higher = more binding, comparable within an allelic series)"
same,binding signal,HOXC9 [5],"9.41 upbm affinity estimate (log intensity, higher = more binding, comparable within an allelic series)"
same,binding signal,HOXC9 [6],"9.52 upbm affinity estimate (log intensity, higher = more binding, comparable within an allelic series)"
same,binding signal,CRX [7],"8.26 upbm affinity estimate (log intensity, higher = more binding, comparable within an allelic series)"
GTGGATTA,binding signal,CRX [1],"13.3 upbm affinity estimate (log intensity, higher = more binding, comparable within an allelic series)"
same,binding signal,HOXA4 [8],"10.2 upbm affinity estimate (log intensity, higher = more binding, comparable within an allelic series)"
same,binding signal,CRX [3],"13.3 upbm affinity estimate (log intensity, higher = more binding, comparable within an allelic series)"
same,binding signal,PITX2,"13.2 upbm affinity estimate (log intensity, higher = more binding, comparable within an allelic series)"
same,binding signal,HOXA4 [9],"10.8 upbm affinity estimate (log intensity, higher = more binding, comparable within an allelic series)"
same,binding signal,CRX [7],"13.1 upbm affinity estimate (log intensity, higher = more binding, comparable within an allelic series)"
ATAATCTG,binding signal,CRX [1],"13 upbm affinity estimate (log intensity, higher = more binding, comparable within an allelic series)"
same,binding signal,VENTX [10],"9.97 upbm affinity estimate (log intensity, higher = more binding, comparable within an allelic series)"
same,binding signal,VENTX [11],"10.1 upbm affinity estimate (log intensity, higher = more binding, comparable within an allelic series)"
same,binding signal,CRX [3],"13 upbm affinity estimate (log intensity, higher = more binding, comparable within an allelic series)"
same,binding signal,CRX [7],"13 upbm affinity estimate (log intensity, higher = more binding, comparable within an allelic series)"
GAGGTACC,binding signal,CRX [1],"8.08 upbm affinity estimate (log intensity, higher = more binding, comparable within an allelic series)"
same,binding signal,VENTX [10],"8.02 upbm affinity estimate (log intensity, higher = more binding, comparable within an allelic series)"
same,binding signal,VENTX [12],"8.04 upbm affinity estimate (log intensity, higher = more binding, comparable within an allelic series)"
same,binding signal,VENTX [11],"8.14 upbm affinity estimate (log intensity, higher = more binding, comparable within an allelic series)"
same,binding signal,CRX [3],"8.18 upbm affinity estimate (log intensity, higher = more binding, comparable within an allelic series)"
same,binding signal,CRX [7],"8.17 upbm affinity estimate (log intensity, higher = more binding, comparable within an allelic series)"
AATTCTGA,binding signal,CRX [1],"10 upbm affinity estimate (log intensity, higher = more binding, comparable within an allelic series)"
CCCTGATC,binding signal,CRX [1],"10.2 upbm affinity estimate (log intensity, higher = more binding, comparable within an allelic series)"
same,binding signal,SIX6 [13],"10.2 upbm affinity estimate (log intensity, higher = more binding, comparable within an allelic series)"
same,binding signal,SIX6 [14],"9.63 upbm affinity estimate (log intensity, higher = more binding, comparable within an allelic series)"
same,binding signal,SIX6 [15],"10.2 upbm affinity estimate (log intensity, higher = more binding, comparable within an allelic series)"
same,binding signal,SIX6 [16],"9.31 upbm affinity estimate (log intensity, higher = more binding, comparable within an allelic series)"
same,binding signal,SIX6 [17],"9.69 upbm affinity estimate (log intensity, higher = more binding, comparable within an allelic series)"
same,binding signal,SIX6 [18],"10.3 upbm affinity estimate (log intensity, higher = more binding, comparable within an allelic series)"
same,binding signal,SIX6 [19],"10.4 upbm affinity estimate (log intensity, higher = more binding, comparable within an allelic series)"
same,binding signal,CRX [3],"10 upbm affinity estimate (log intensity, higher = more binding, comparable within an allelic series)"
same,binding signal,SIX6 [20],"10.2 upbm affinity estimate (log intensity, higher = more binding, comparable within an allelic series)"
CATCATAA,binding signal,CRX [1],"10.1 upbm affinity estimate (log intensity, higher = more binding, comparable within an allelic series)"
same,binding signal,HOXC10 [21],"11.7 upbm affinity estimate (log intensity, higher = more binding, comparable within an allelic series)"
same,binding signal,CRX [3],"10 upbm affinity estimate (log intensity, higher = more binding, comparable within an allelic series)"
same,binding signal,HOXC10 [22],"11.3 upbm affinity estimate (log intensity, higher = more binding, comparable within an allelic series)"
same,binding signal,CRX [7],"9.57 upbm affinity estimate (log intensity, higher = more binding, comparable within an allelic series)"
TGTGTTAA,binding signal,CRX [1],"10.4 upbm affinity estimate (log intensity, higher = more binding, comparable within an allelic series)"
same,binding signal,CRX [3],"10.2 upbm affinity estimate (log intensity, higher = more binding, comparable within an allelic series)"
AGCTCAGC,binding signal,CRX [1],"9.88 upbm affinity estimate (log intensity, higher = more binding, comparable within an allelic series)"
same,binding signal,CRX [3],"9.76 upbm affinity estimate (log intensity, higher = more binding, comparable within an allelic series)"
GTGATTAA,binding signal,CRX [1],"12.3 upbm affinity estimate (log intensity, higher = more binding, comparable within an allelic series)"
same,binding signal,VENTX [11],"11.5 upbm affinity estimate (log intensity, higher = more binding, comparable within an allelic series)"
same,binding signal,HOXA2 [23],"12.7 upbm affinity estimate (log intensity, higher = more binding, comparable within an allelic series)"
same,binding signal,CRX [3],"12.2 upbm affinity estimate (log intensity, higher = more binding, comparable within an allelic series)"
same,binding signal,HOXA2 [24],"13.2 upbm affinity estimate (log intensity, higher = more binding, comparable within an allelic series)"
same,binding signal,CRX [7],"11.7 upbm affinity estimate (log intensity, higher = more binding, comparable within an allelic series)"
